About 14,000 (4.5%) of roughly 310,000 compounds showed an effect of 50% or more. The effect is printed as a negative number. Shown is part of a subset that was picked to be rich in strong results.
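Note: peak tail current of the secondary pulse compared with the same well before compound.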

For this assay, the target named is human ether-à-go-go-related gene (hERG) potassium channel (human, UniProt Q12809). The assay is described as follows: primary screen, population patch clamp on CHO cells stably expressing hERG; higher = less effect of the substance.
human ether-à-go-go-related gene (hERG) potassium channel, sequence (Q12809 whole entry, looked up): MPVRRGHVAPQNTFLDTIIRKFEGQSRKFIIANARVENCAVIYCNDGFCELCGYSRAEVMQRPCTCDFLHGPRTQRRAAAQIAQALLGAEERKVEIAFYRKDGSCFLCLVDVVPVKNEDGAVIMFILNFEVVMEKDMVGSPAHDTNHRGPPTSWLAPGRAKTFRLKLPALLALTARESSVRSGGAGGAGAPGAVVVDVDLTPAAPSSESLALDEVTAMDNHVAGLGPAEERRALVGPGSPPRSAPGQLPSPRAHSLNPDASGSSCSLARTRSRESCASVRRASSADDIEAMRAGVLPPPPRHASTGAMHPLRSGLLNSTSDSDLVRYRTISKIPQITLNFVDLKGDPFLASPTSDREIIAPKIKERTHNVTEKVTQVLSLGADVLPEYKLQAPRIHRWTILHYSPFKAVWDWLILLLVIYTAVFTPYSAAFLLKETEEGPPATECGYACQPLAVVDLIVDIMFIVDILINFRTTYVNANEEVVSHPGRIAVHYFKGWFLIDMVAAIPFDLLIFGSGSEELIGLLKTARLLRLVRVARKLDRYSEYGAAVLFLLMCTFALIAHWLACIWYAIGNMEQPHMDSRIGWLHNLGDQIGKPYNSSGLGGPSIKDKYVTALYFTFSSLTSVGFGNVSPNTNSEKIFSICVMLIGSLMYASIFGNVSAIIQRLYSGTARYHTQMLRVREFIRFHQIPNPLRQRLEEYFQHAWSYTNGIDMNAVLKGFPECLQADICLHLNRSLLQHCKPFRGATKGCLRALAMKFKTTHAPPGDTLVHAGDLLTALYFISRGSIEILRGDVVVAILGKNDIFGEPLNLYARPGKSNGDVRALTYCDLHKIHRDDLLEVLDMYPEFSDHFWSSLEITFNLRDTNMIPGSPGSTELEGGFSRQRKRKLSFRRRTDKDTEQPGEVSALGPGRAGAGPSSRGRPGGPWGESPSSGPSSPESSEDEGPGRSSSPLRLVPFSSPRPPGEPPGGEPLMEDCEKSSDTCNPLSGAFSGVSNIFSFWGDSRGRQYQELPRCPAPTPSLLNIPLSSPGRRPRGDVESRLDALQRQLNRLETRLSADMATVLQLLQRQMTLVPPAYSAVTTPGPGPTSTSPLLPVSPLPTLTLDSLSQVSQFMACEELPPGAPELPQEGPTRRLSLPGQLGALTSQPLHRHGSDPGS
Turning to `CCN(CC)C(=O)c1ccc2c(=O)n(CCOC)c(=S)[nH]c2c1`, the “hERG current change (%, negative = inhibition) at 10uM” value is -7.02%. With `O=C(CSc1cc([N+](=O)[O-])cc(S(=O)(=O)Cc2ccccc2)c1)NC1CC1` the figure was -9.88%; with `CCCNC(=O)c1onc(CSc2ccc(Cl)cc2)c1C(=O)NCC1CC1`, -8.67%.

On to `COCCCNc1ccnc2c(Cl)cccc12`, for which the “hERG current change (%, negative = inhibition) at 10uM” value is on record as -58.5%. To `COc1ccc(N2CCN(C(=O)CCc3nnc4ccc(N5CCC(C)CC5)nn34)CC2)cc1` belongs -66.1%; to `CCOC(=O)c1ccc(NC(=O)C2CC2)cc1`, -18.4%; to `COc1ccc(C2=NCC(=O)N(CC(=O)NCc3ccco3)c3sc4c(c32)CCCC4)cc1OC`, -17.3%. For `CC(=O)Nc1ccc(OCC(O)CN2CCCCC2C)cc1.Cl` (stereo not shown), the “hERG current change (%, negative = inhibition) at 10uM” value is on record as 3.85%. For the compound `CC(C)OCCCNC(=O)C1CCC(CNS(=O)(=O)c2ccccc2)CC1` (stereo not shown), the “hERG current change (%, negative = inhibition) at 10uM” value is -7.62%. To `CCOc1cc(N2CCOCC2)c(OCC)cc1NC(=O)CN1C(=O)NC(C)(C2CC2)C1=O` (stereo not shown) belongs 26.8%; to `O=C(Cc1ccccc1)N1CCC(c2nc(-c3ccc(F)cc3)no2)CC1`, -50.6%; to `CC(=O)N1CCN(C(=S)c2ccc([N+](=O)[O-])cc2)CC1`, -3.4%. With `CC(=NCc1ccco1)c1c(O)n(-c2ccccc2)c(=O)[nH]c1=O` the figure was 4.82%; with `CS(=O)(=O)c1ccccc1-c1nnc(NC(=O)COc2ccc(Cl)cc2)o1`, -6.82%. To `COc1cccc2cc(C(=O)NCCc3ccccc3)oc12` belongs -20.1%; to `O=C(Cn1nc(Cc2ccncc2)c2ccccc2c1=O)N1CCN(C(=O)c2ccco2)CC1`, -26.7%. Consider `CC1(C)CC(NC(=O)c2cccc(S(=O)(=O)N(Cc3ccccc3)c3ccccc3)c2)CC(C)(C)N1`, for which the “hERG current change (%, negative = inhibition) at 10uM” value was found to be -45.3%. Regarding `CCN(CC)C(=O)c1cc2c(=O)c3cc(F)ccc3oc2nc1C`, the “hERG current change (%, negative = inhibition) at 10uM” value is recorded as -10.8%. Turning to `C=CCn1c(C)cc(C(=O)COC(=O)c2ccc3c(c2)NC(=O)CS3)c1C`, the “hERG current change (%, negative = inhibition) at 10uM” value is listed as 4.69%. To `CCCn1c(N)c(C(=O)CN(C)CC(=O)Nc2ccccc2C(F)(F)F)c(=O)[nH]c1=O` belongs -0.764%; to `O=C(NCC1CC1)c1onc(CSc2ccncc2)c1C(=O)NCC1CC1`, -11.9%; to `O=C(NN1CC(C(=O)OCc2ccc(Br)cc2)CC1=O)c1ccccc1` (stereo not shown), -21.2%. To `Cc1cccc(NC(=O)C2CCN(C(=O)c3ccc(F)cc3)CC2)n1` belongs -0.274%. To `CCOC(=O)Cn1cc(C#N)c2ccccc21` belongs 15.1%; to `O=[N+]([O-])c1ccc(Oc2c(F)c(F)nc(N3CCCC3)c2F)cc1`, -19.7%.

For the compound `O=C1/C(=C\c2ccccc2)C2OCC=C3CN4CCC56c7ccccc7N1C5C2C3CC46` (stereo not shown), the “hERG current change (%, negative = inhibition) at 10uM” value is on record as -53.4%. Turning to `CCCc1cc(=O)oc2cc(OCC(=O)N3CCN(C(=O)C4COc5ccccc5O4)CC3)ccc12` (stereo not shown), the “hERG current change (%, negative = inhibition) at 10uM” value is given as -65.9%. Take `Cc1ccc(Cn2nc(C)c(NC(=O)CSc3nc4c(c(C(F)(F)F)n3)CCc3ccccc3-4)c2C)cc1`: the “hERG current change (%, negative = inhibition) at 10uM” value is reported as 13.1%. To `COc1ccc(C(=O)Nc2ccnn2C2CCN(C(=O)c3cnsn3)CC2)cc1` belongs -11.5%; to `Cc1cc2nc3n(c2cc1C)CC1CC(C(=O)NCc2ccco2)N(C)C31` (stereo not shown), -29%.

For the compound `Cc1[nH]c2c(C)cccc2c1CN1CCC(CO)(Cc2ccccc2)CC1`, the “hERG current change (%, negative = inhibition) at 10uM” value is given as -62.2%.

For the compound `Cc1cc(-c2ccc(C)c(S(=O)(=O)N3CCN(C(=O)c4ccco4)CC3)c2)on1`, the “hERG current change (%, negative = inhibition) at 10uM” value is on record as -51.8%. To `O=C(CN1CCCc2ccccc21)N/N=C/c1ccc(O)cc1O` belongs -29.1%; to `O=[N+]([O-])c1ccc2c(c1)C(N1CCOCC1)/C(=C/COc1ccc(Cl)cc1Cl)O2` (stereo not shown), -1.06%. To `CN(C)S(=O)(=O)N1CCN(C(=O)c2cccs2)CC1` belongs 7.17%; to `O=C(C1CCN(S(=O)(=O)c2ccc(-n3cnnn3)cc2)CC1)N1CCCCC1`, -30.1%; to `CN(C)/C=C1\SC(=S)N(c2ccc(Br)cc2)C1=O`, -4.75%. To `Cc1cc(=O)oc2cc(OCC(=O)OCC(=O)Nc3ccccc3C(C)C)ccc12` belongs 3.47%.

For the compound `CCOC(=O)c1ccc(NC(=O)CN2C(=O)C(C)SC(C)C2=O)cc1` (stereo not shown), the “hERG current change (%, negative = inhibition) at 10uM” value was found to be 8.95%.

With `O=C(NC1CCCCCC1)c1ccc2c(=O)n3c(nc2c1)CCCCC3`, the “hERG current change (%, negative = inhibition) at 10uM” value is recorded as -51%.

For the compound `O=C(C[n+]1cccc(CNC(=O)c2ccc(OC(F)F)cc2)c1)c1ccccc1.[Cl-]`, the “hERG current change (%, negative = inhibition) at 10uM” value is on record as -14.7%. For the compound `Cc1cccc(NC(=O)c2ccccc2NC(=O)Cc2ccccc2)c1C`, the “hERG current change (%, negative = inhibition) at 10uM” value is reported as 4.93%. Turning to `COc1cc(C(=O)OCCCN(C)C)cc(OC)c1OC.Cl`, the “hERG current change (%, negative = inhibition) at 10uM” value is reported as 4.69%. With `CCOc1ccccc1CN(CCc1ccc2c(c1)OCO2)Cc1ccccn1` the figure was -64.4%; with `Cc1cccc(CN2CCN(C(=O)Cc3ccccc3)CC2)c1.O=C(O)C(=O)O`, 4.99%; with `COc1ccc(CNC(=O)C(c2ccco2)N(Cc2cccs2)C(=O)Cc2cccs2)cc1` (stereo not shown), 10.6%. With `COc1ccccc1NC(=O)c1ccc(-n2cccn2)nc1`, the “hERG current change (%, negative = inhibition) at 10uM” value is on record as 3.91%. With `O=C(CCNC(=O)c1ccc(Br)cc1)NCc1ccccc1F` the figure was -13%; with `Cc1ccccc1OCC(O)Cn1c(=N)n(CCN2CCOCC2)c2ccccc21.Cl` (stereo not shown), -61.5%; with `OCC(O)CSc1nc(-c2ccccc2)nc2c1CCC2` (stereo not shown), 2.22%. With `COc1ccc(CCNS(=O)(=O)c2cccc(F)c2)cc1OC`, the “hERG current change (%, negative = inhibition) at 10uM” value is reported as -1.75%. With `O=C(CN1C(=O)COc2ccccc21)NCCCN1CCN(c2ccccc2F)CC1` the figure was -10.7%; with `CCOC(=O)C1=C(C)N(C)C(=S)N(C)C1c1ccc(OC)cc1` (stereo not shown), -10.5%. To `COc1ccc(OC)c(CN2CCC(CO)(CCOc3ccccc3)CC2)c1` belongs -76.2%; to `COc1cc(C2(O)CCCCC2C)cc(OC)c1OC` (stereo not shown), 15.9%; to `CCOC(=O)C1CCN(CCC(=O)Nc2ccc(F)cc2)CC1`, -31%.

As for `Cc1c(Cl)cccc1NC(=O)CSc1sc2c(O)cc(=O)[nH]c2c1C#N`, the “hERG current change (%, negative = inhibition) at 10uM” value is -2.45%. Take `CCC(=O)c1ccc(N2CCN(C(=O)c3ccccc3)CC2)c(F)c1`: the “hERG current change (%, negative = inhibition) at 10uM” value is reported as -70.1%. Take `Cc1cc2oc(=O)cc(C)c2c(=O)o1`: the “hERG current change (%, negative = inhibition) at 10uM” value is on record as -65.8%.

As for `Cc1cc(NCCCn2ccnc2)n2nc(-c3ccc(Cl)cc3)cc2n1`, the “hERG current change (%, negative = inhibition) at 10uM” value is given as -74.6%.

Consider `COc1ccc(C(=O)C2CCCN(Cc3ccc4nonc4c3)C2)c(C)c1` (stereo not shown), for which the “hERG current change (%, negative = inhibition) at 10uM” value is reported as -20.3%. With `O=C(N/C(=C/c1ccc(F)cc1)C(=O)N1CCCC1)c1ccccc1` the figure was 19.5%. For `N#Cc1ccsc1NC(=O)C1CCN(C(=O)c2ccc(Cl)cc2)CC1`, the “hERG current change (%, negative = inhibition) at 10uM” value is recorded as -73.2%.

As to `CCOC(=O)C(C)Oc1ccc2c(C)cc(=O)oc2c1C(C)=O` (stereo not shown), the “hERG current change (%, negative = inhibition) at 10uM” value came out at -13.8%. To `Cc1cc(C)cc(NC(=O)CSc2nnc(-c3ccccc3)n2N)c1` belongs 6.38%.

On to `CCc1ccc(Nc2n[n+](-c3ccccc3)c(-c3ccc(OCc4ccccc4)cc3)s2)cc1.[Cl-]`, for which the “hERG current change (%, negative = inhibition) at 10uM” value was -45.2%. With `COc1cc(OC)cc(C(=O)NCC(=O)OC2CCCCC2=O)c1` (stereo not shown) the figure was -27.6%. Take `CS(=O)(=O)NCc1nnc2n1-c1ccc(Cl)cc1C(c1ccccc1)=NC2`: the “hERG current change (%, negative = inhibition) at 10uM” value is reported as 6.2%. For the compound `O=C(Cc1ccccc1)NC(NCCCN1CCOCC1)(C(F)(F)F)C(F)(F)F`, the “hERG current change (%, negative = inhibition) at 10uM” value was determined as 5.2%. To `CCCn1c(N)c(C(=O)CN(C)CC(=O)Nc2ccccc2CC)c(=O)[nH]c1=O` belongs -42%. To `CCOCCCNC(=S)Nc1cc(C)cc(C)c1` belongs 11%; to `CC(C)CNC(=O)c1ccccc1NC(=O)CCSc1ccccc1`, -17.6%. For the compound `Cc1nc(NC(CC(C)C)C(=O)O)c2nc(C)oc2n1` (stereo not shown), the “hERG current change (%, negative = inhibition) at 10uM” value stood at -3.03%.

Regarding `O=C(c1ccc(Cl)c([N+](=O)[O-])c1)N1CCN(S(=O)(=O)c2ccc(Cl)cc2)CC1`, the “hERG current change (%, negative = inhibition) at 10uM” value is reported as -11.3%.

In the case of `Cc1cccc(CN2CCN(C(c3ccccc3)c3ccc(Cl)cc3)CC2)c1.Cl` (stereo not shown), the “hERG current change (%, negative = inhibition) at 10uM” value is given as 18.5%. As for `CCCN(CCC)C(=S)Nc1cc(C(=O)OC)ccc1C(=O)OC`, the “hERG current change (%, negative = inhibition) at 10uM” value is recorded as -38.2%. With `Cc1cc(C(=O)O[C@H]2[C@H](Cc3ccccc3)NS(=O)(=O)[C@H]3C[C@@H]4C=C[C@]23O4)ccc1[N+](=O)[O-]` the figure was -1.67%. With `CCOC(=O)c1c(C)n(C)c2ccc(OCC(N)=O)cc12` the figure was 7.9%; with `Cc1ccc2c(ccc[n+]2CC(=O)c2ccccc2)c1.[Br-]`, -13.1%; with `CCOc1ccnc(OCC)c1Br`, 28.3%.

In the case of `C=CCn1c(SCC(=O)Nc2nccs2)nnc1-c1cc2cccc(OC)c2o1`, the “hERG current change (%, negative = inhibition) at 10uM” value is -4.98%. With `Cc1cc(OC(C)C(=O)NCC2CCC(C(=O)O)CC2)c2c(C)cc(=O)oc2c1` (stereo not shown) the figure was 24.5%; with `CN1C(C(=O)NCc2ccco2)CC2Cn3c(nc4cc(Cl)c(Cl)cc43)C21` (stereo not shown), -43.2%; with `CCOc1cc2c(cc1OCC)-n1cccc1C(c1cccc([N+](=O)[O-])c1)NC2.Cl` (stereo not shown), -59.9%.

Consider `Cn1cc(-c2nnnn2-c2ccc(Cl)cc2)c(=O)c2ccccc21`, for which the “hERG current change (%, negative = inhibition) at 10uM” value was -69.3%. Take `O=C(c1ccc2c(c1)OCO2)C1CCCN(Cc2cn[nH]c2-c2ccccc2)C1` (stereo not shown): the “hERG current change (%, negative = inhibition) at 10uM” value is reported as -72.2%. With `CC1CC(C)CN(CCCOc2ccccc2[N+](=O)[O-])C1.O=C(O)C(=O)O` (stereo not shown), the “hERG current change (%, negative = inhibition) at 10uM” value is -35.5%. `Cc1ccc(NC(=O)CSc2nnc(-c3cccs3)n2Cc2ccco2)cc1`: the “hERG current change (%, negative = inhibition) at 10uM” value is -61.6%.

(Values after PMC4336329 (PLoS ONE, 2015).)
